Experiment [1] can be described thus: E. coli DRC41 culture turbidity changes, primary screen, E. coli filamentation inducer project, strain DRC41, OD650, 48 h (AID 1152).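 Also: E. coli MC1000 strain DRC41 lacking acrAB efflux pump and sulA.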 The note with it: E. coli DRC41 (acrAB sulA), higher = more signal, called active from +8 up or from −8 down.
Experiment [2] can be described thus: small-molecule binders of probe aLefty1, primary screen, biochemical, small-molecule microarray, 635/667 nm fluorescence (AID 1153).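 Also: score merges spot fluorescence with signal-to-noise ratio from the scanned slide images.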 The note with it: higher = more signal.
A short description of experiment [3]: PSAC antagonists in infected red cells, primary screen, cell-based, P. falciparum Indochina, OD700, 1 h (AID 1154). The conditions noted are these: P. falciparum Indochina infected RBC osmotic lysis, higher = more signal, called active from +8 up or from −8 down.
A short description of experiment [4]: PSAC antagonists in infected red cells, primary screen, cell-based, P. falciparum Indochina, OD700, 2 h (AID 1155).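 Also: lysis reports solute entry through the parasite surface anion channel PSAC; channel blockers reduce lysis of infected cells.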 The note with it: P. falciparum Indochina infected erythrocytes, osmotic lysis OD700; higher = more signal, called active from +8 up or from −8 down.
Experiment [5] is described as follows: osmotic lysis modulators in infected erythrocytes, primary screen, PSAC antagonist project, cell-based, P. falciparum Indochina, OD700, 3 h (AID 1156). The note with it: higher = more signal, called active from +8 up or from −8 down.
Experiment [6] is described as follows: PSAC antagonists in infected red cells, primary screen, cell-based, P. falciparum Indochina, OD700, 18 h (AID 1157). The note with it: P. falciparum Indochina infected erythrocytes, osmotic lysis OD700, 18 h; higher = more signal, called active from +8 up or from −8 down.
Experiment [7] can be described thus: modulators of S6 phosphorylation in cells, primary screen, cell-based, A549, cytoblot, luminescence, serum-stimulated (AID 1158).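 Also: serum-stimulated A549 lung adenocarcinoma cells; signal is phosphorylated S6 detected by cytoblot immunostaining with HRP secondary.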 The conditions noted are these: A549 phospho-S6 cytoblot, 5 h, higher = more signal.
For experiment [8], the target named is NADPH oxidase 2 (Homo sapiens) (UniProt P04839). Nature of the experiment: NOX2-dependent H2O2 signal modulators, primary screen, NOX inhibitor project, cell-based, HEK293-NOX2, PMA-stimulated, Amplex Red fluorescence (AID 1159). Also: test concentration not given here. The conditions noted are these: 45 min, higher = more signal, called active from +8 up or from −8 down.
Chain of NADPH oxidase 2 (Homo sapiens) (P04839 whole entry, looked up): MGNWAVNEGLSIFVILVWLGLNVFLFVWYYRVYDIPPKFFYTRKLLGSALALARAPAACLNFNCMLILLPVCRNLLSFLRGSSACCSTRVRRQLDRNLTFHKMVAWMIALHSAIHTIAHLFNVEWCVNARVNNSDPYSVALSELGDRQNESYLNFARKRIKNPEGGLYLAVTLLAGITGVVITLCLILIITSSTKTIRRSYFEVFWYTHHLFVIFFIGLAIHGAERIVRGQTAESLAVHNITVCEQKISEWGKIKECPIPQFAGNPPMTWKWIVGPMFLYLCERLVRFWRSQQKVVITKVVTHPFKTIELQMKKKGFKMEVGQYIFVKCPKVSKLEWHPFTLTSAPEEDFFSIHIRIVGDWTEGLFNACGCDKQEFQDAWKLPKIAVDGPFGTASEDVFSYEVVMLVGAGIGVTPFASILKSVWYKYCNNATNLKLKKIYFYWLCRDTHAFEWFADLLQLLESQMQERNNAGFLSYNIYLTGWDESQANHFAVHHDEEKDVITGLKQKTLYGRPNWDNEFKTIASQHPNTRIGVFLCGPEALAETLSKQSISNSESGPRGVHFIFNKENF
The target in experiment [9] is NADPH oxidase 4 (Homo sapiens) (UniProt Q9NPH5). Nature of the experiment: NOX4-dependent H2O2 signal modulators, primary screen, NOX inhibitor project, cell-based, HEK293-NOX4, tetracycline-induced, Amplex Red fluorescence (AID 1160). The conditions noted are these: 45 min, higher = more signal, called active from +8 up or from −8 down.
Chain of NADPH oxidase 4 (Homo sapiens) (Q9NPH5 whole entry, looked up): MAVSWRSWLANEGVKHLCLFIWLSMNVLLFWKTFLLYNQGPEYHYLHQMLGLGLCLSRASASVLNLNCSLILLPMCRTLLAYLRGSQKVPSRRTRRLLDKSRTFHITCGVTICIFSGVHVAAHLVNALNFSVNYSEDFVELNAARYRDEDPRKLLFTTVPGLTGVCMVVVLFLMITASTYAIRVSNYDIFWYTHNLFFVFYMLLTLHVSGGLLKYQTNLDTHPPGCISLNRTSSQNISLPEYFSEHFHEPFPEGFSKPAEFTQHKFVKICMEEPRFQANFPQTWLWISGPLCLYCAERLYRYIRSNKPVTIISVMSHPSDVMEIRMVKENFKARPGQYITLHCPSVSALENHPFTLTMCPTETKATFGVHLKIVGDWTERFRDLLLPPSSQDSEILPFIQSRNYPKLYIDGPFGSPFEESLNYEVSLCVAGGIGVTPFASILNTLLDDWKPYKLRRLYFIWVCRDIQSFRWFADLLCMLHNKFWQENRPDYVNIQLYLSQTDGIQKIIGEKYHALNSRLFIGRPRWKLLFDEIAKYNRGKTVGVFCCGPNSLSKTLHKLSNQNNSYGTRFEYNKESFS
In experiment [10] the target is NADPH oxidase 5 (Homo sapiens) (UniProt Q96PH1). As to the kind of experiment: NOX5-dependent H2O2 signal modulators, primary screen, NOX inhibitor project, cell-based, HEK293-NOX5, Amplex Red fluorescence (AID 1161). The note with it: HEK293-NOX5, ionomycin, 45 min, higher = more signal.
Chain of NADPH oxidase 5 (Homo sapiens) (Q96PH1 whole entry, looked up): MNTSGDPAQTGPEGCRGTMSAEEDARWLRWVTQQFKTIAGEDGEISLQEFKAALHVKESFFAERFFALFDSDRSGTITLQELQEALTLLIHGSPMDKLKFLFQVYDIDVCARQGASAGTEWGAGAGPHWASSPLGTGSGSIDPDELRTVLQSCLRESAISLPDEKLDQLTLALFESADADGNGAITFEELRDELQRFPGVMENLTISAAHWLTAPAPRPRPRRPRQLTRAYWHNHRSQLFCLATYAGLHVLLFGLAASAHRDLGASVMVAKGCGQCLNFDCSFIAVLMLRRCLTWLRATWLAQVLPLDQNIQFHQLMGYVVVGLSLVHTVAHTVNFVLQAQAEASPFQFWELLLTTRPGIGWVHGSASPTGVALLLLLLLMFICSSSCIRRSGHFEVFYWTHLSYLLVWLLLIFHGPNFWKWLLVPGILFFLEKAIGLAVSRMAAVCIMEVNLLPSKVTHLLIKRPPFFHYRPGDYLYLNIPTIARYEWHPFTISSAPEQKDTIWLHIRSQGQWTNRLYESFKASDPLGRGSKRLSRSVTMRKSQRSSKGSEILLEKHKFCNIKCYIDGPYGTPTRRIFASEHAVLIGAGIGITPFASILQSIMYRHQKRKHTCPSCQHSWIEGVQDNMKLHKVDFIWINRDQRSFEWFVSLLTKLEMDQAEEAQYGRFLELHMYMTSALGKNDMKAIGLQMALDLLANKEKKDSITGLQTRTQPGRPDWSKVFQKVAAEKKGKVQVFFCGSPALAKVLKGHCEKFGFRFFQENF
The nature of experiment [11]: A549 cell viability effects, profiling panel, calcein-AM fluorescence, 48 h, basal (AID 1162). Also: test concentration not given here. The note with it: higher = more signal.
Experiment [12] is described as follows: adipocyte viability effects, profiling panel, cell-based, 3T3-L1 adipocytes, calcein-AM fluorescence, 48 h, basal (AID 1163). Also: test concentration not given here. The note with it: 3T3-L1 adipocytes viability, higher = more signal.
Experiment [13] is described as follows: HepG2 cell viability effects, profiling panel, calcein-AM fluorescence, 48 h, basal (AID 1164). Also: test concentration not given here. The note with it: higher = more signal.
The nature of experiment [14]: MM1S cell viability effects, profiling panel, calcein-AM fluorescence, 48 h, basal (AID 1165).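 Also: viability of MM1S multiple myeloma cells under basal unstimulated conditions; test concentration not given here.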 The note with it: higher = more signal.
Experiment [15] is described as follows: basal RPMI8226 viability, no added stimulus, profiling panel, cell-based, calcein-AM fluorescence, 48 h, PK04 Diversity Set (AID 1166).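 Also: cells grown under basal conditions without added stimulus; test concentration not given here.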 The note with it: RPMI8226 myeloma viability, higher = more signal.
Experiment [16] is described as follows: basal HepG2 mitochondrial membrane potential changes, profiling panel, cell-based, JC-1 fluorescence, 24 h, 100 nL compound (AID 1167). Also: test concentration not given here. The note with it: higher = more signal.
Experiment [17] in a line: basal 3T3-L1 adipocyte mitochondrial potential changes, profiling panel, cell-based, JC-1 fluorescence, 3T3-L1 adipocytes, 24 h, 100 nL compound (AID 1168). Also: test concentration not given here. The conditions noted are these: JC-1 mitochondrial fluorescence, higher = more signal, called active from +8 up or from −8 down.
Experiment [18] is described as follows: basal RPMI8226 mitochondrial membrane potential changes, profiling panel, cell-based, JC-1 fluorescence, 24 h, 100 nL compound (AID 1169). Also: test concentration not given here. The note with it: RPMI8226 myeloma, JC-1 mitochondrial potential fluorescence, higher = more signal.
Experiment [19] is described as follows: basal MM1S mitochondrial membrane potential changes, profiling panel, cell-based, JC-1 fluorescence, 24 h, 100 nL compound (AID 1170). Also: test concentration not given here. The note with it: higher = more signal.
Experiment [20] is described as follows: A549 lung cancer cell viability effects, profiling panel, resazurin fluorescence, 24 h, PK04 Diversity Set (AID 1171). Also: test concentration not given here. The conditions noted are these: higher = more signal, called active from +8 up or from −8 down. In general terms: The colour change of resazurin is a common sign of viable cells or microbes.

The source made the active and inactive calls.

Take `COC(=O)[C@@]1(Cc2ccc(F)cc2)[C@H]2c3cc(C(=O)N(C)C)n(CCCNc4ccc(C(F)(F)F)cc4Cl)c3C[C@H]2CN1C(=O)c1ccccc1`: the z-score is -1.74 (inactive) in experiment [1]; 1.36 (inactive) in experiment [3]; 0.986 (inactive) in experiment [4]; 0.277 (inactive) in experiment [5]; 1.33 (inactive) in [6]; -0.0991 in [7]. The z-score in experiment [8] was 0.844 (inactive); in [9] it was 0.619 (inactive); in [10] it was 0.897; in [11], -1.34; in experiment [12], -0.851; in experiment [13] it was -0.136. Further, the z-score in experiment [14] was -0.84; in [15] it was -4.32; in [16] it was 2.61; in [17], 0.391 (inactive); in experiment [18] it was -0.777; in experiment [19], -2.12. Besides, in [20], the z-score is -1.85 (inactive). In addition, in [2], the composite z-score was 0.634.
As for `O=C(NCC(O)CO)[C@@]1(Cc2ccccc2)COC(c2ccc(OCCCO)cc2)=N1` (stereo not given in full), the z-score was 0.712 (inactive) in [1]; 8.57 (active) in experiment [3]; 0.648 (inactive) in experiment [4]; 2.87 (inactive) in experiment [5]; 0.472 (inactive) in experiment [6]; -0.404 in experiment [7]. The z-score was -0.44 (inactive) in [8]; 0.82 (inactive) in [9]; 0.132 in [10]; -0.0736 in experiment [11]; -0.183 in experiment [12]; -0.283 in experiment [13]. The z-score is -0.467 in experiment [14]; -0.164 in experiment [15]; -0.201 in [16]; -0.817 (inactive) in [17]; -0.805 in experiment [18]; -0.89 in experiment [19]. In [20], the z-score was -0.0991 (inactive). In experiment [2], this compound had a composite z-score of -0.266.
Turning to `O=C1O[C@H](c2ccccc2)[C@H](c2ccccc2)N2[C@H]1[C@@H](C(=O)Nc1nc3ccccc3s1)[C@]1(C(=O)Nc3ccc(C#CC4=CCCCC4)cc31)[C@H]2c1ccc(OCCO)cc1`, the z-score is -0.199 (inactive) in experiment [1]; 2.54 (inactive) in experiment [3]; 1.62 (inactive) in [4]; 1.44 (inactive) in experiment [5]; 1.2 (inactive) in experiment [6]; -0.686 in [7]. The z-score is 1.92 (inactive) in experiment [8]; 0.266 (inactive) in experiment [9]; 0.0146 in [10]; -0.641 in [11]; 1.07 in [12]; -0.819 in experiment [13]. The z-score in [14] is -1.69; in [15], -1.7; in [16], -3.34; in experiment [17], 0.256 (inactive); in [18], -1.07; in [19] it was -1.8. The z-score in experiment [20] was 0.18 (inactive). The compound also showed a composite z-score in experiment [2] of 0.46.
For `COc1ccc(C(O)C2C=CC3C(=O)N(c4ccccc4)C(=O)C3N2Nc2ccccc2)c2ccccc12` (stereo not given), the z-score in experiment [1] was -0.831 (inactive); in experiment [3], 6.65 (inactive); in experiment [4], 1.75 (inactive); in [5], 0.303 (inactive); in experiment [6], 1.34 (inactive); in experiment [7] it was -0.654. Besides, the z-score in [8] was -1.48 (inactive); in [9] it was -3.15 (inactive); in [10], -2.57; in experiment [11], -0.308; in experiment [12], -2.02; in experiment [13], 0.407. For the same compound, the z-score in experiment [14] is -0.174; in experiment [15], -0.858; in [16], -1.37; in experiment [17], -0.849 (inactive); in experiment [18], -0.86; in [19] it was -0.978. In addition, the z-score in experiment [20] was -0.301 (inactive). In experiment [2], the composite z-score worked out at 0.318.

The record behind these values is PubChem BioAssay.
